Inconclusive results are not listed. Where a call stands in place of a potency, no number is given. Active and inactive are the calls of the source. Calls follow the shape of the dose curve; as a rule, active = well fitted inhibition curve with a large enough effect in the repeat runs; inconclusive = weak or mixed curves; inactive = no such curve, though single readings can be large or run the other way.
target: Cytochrome P450 2C19 (Homo sapiens) (UniProt P33261); test: Cytochrome P450 Family 2 Subfamily C Member 19 (CYP2C19) small molecule antagonists: luciferase reporter qHTS assay (AID 1671197); conditions: P450-Glo CYP2C19 enzyme, luciferin luminescence, 1 h; series mostly up to 115 µM; also: nearly all actives have a fitted effect of over 65% in size
Source text: National Center for Advancing Translational Sciences [NCATS]
U.S. Environmental Protection Agency [EPA]
National Institutes of Environmental Health Sciences [NIEHS]
National Toxicology Program [NTP]
U.S. Food and Drug Administration [FDA]
Cytochrome P450 (CYP) enzymes are membrane-bound hemeproteins that play a key role in metabolism of drugs and xenobiotics. Evaluation of the effect of chemicals on CYP isozymes is useful to minimize the adverse drug reactions and toxicities in drug development process. Tox21 chemicals were tested for their effect on CYP enzyme activities by using P450-Glo (TM) screening systems (Promega Corporation, Madison, WI). These systems provide a luminescent method containing proluciferin substrates and are converted to luciferin products by CYP isozymes. The luciferin products formed are detected with a luciferin detection reagent, and the amount of light produced is proportional to CYP activity. P450-Glo (TM) CYP2C19 screening system (Catalog. No. V9880) was used to detect the compounds that interfere in CYP2C19 activity. The positive control compound used for CYP2C19 assay is ketoconazole (Sigma-Aldrich, St. Louis, MO).
Tox21 Assay Protocol Summary:
Two ul of enzyme-substrate mix was dispensed into medium binding white/solid 1536-well plates (Greiner Bio-One North America Inc., Monroe, NC) using a BioRaptr Flying Reagent Dispenser (FRD, Beckman Coulter, Brea, CA). Compounds dissolved in DMSO and positive control (ketoconazole) were transferred to the assay plates at 23 nl using a Pintool station (Wako, San Diego, CA). The assay plates were incubated at room temperature for 10 min. Then 2 ul of NADPH regeneration solution was added to each well of the assay plates using an FRD and incubated at 37C for 1 h. The reaction was stopped by adding 4 ul of detection reagent using an FRD and after 20 min incubation at room temperature the luminescence signal was measured using a ViewLux plate reader (Perkin Elmer, Shelton, CT). Data were expressed as relative luminescence units.
Potency is read from the fitted curve at half-maximal effect.

Chain of Cytochrome P450 2C19 (Homo sapiens) (P33261 whole entry, looked up): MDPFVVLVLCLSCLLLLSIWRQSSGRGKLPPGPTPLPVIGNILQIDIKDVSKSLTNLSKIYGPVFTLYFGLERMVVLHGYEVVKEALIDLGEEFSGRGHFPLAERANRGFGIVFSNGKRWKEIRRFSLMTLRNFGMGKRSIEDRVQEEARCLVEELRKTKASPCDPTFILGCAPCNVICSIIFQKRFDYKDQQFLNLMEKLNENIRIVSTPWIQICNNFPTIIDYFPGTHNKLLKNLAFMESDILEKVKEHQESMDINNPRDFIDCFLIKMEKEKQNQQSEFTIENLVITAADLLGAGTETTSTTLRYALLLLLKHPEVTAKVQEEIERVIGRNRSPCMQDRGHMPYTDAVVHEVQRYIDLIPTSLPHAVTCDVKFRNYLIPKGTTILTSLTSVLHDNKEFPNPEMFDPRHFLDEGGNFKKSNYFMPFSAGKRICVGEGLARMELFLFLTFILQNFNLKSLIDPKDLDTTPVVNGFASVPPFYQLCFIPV

Structure (SMILES) | Potency
CCCCCCCCCCCCCCCCC(=O)O | inactive
NC(=O)c1ccccc1C(N)=O | 40.1 µM (active)
C=C[Si]1(C)O[Si](C)(C=C)O[Si](C)(C=C)O[Si](C)(C=C)O1 (stereo not given) | 63.3 µM (active)
C/C=C1\[C@H]2C=C(C)C[C@]1(N)c1ccc(=O)[nH]c1C2 | inactive
CCCC1CCOC(C)S1 (stereo not given) | inactive
O=[N+]([O-])c1ccc(Cl)cc1Cl | inactive
N#C[C@@H]1CC(F)(F)CN1C(=O)CNC1CC2CCC(C1)N2c1ncccn1 (stereo not given in full) | 71 µM (active)
O=[N+]([O-])c1cccc(I)c1 | inactive
C=C(C)C(=O)OCCCCCCCCCCOC(=O)C(=C)C | inactive
O=[N+]([O-])c1ccccc1CCO | inactive
CCCCCCOC(=O)c1ccccc1 | inactive
CC(C)C/C=C(\C=O)c1ccccc1 | 17.8 µM (active)
CC(CCl)OC(C)CCl (stereo not given) | inactive
CCCCCO | inactive
O=C(Cl)c1ccc(F)c(Cl)c1 | inactive
Cc1ccc2ccccc2c1[N+](=O)[O-] | 79.6 µM (active)
CCC(=O)O[C@]1(C(=O)COC)[C@@H](C)C[C@H]2[C@@H]3CCC4=CC(=O)C=C[C@]4(C)C3(F)[C@@H](O)C[C@@]21C (stereo not given in full) | inactive
CCOC(OCC)OCC | inactive
Cc1c(Nc2ncccc2C(=O)O)cccc1C(F)(F)F | inactive
O=C(OCCOCCOCCOC(=O)c1ccccc1)c1ccccc1 | 20 µM (active)

Structure (SMILES) | Potency
CC(CN=Cc1ccccc1O)N=Cc1ccccc1O (stereo not given) | inactive
Cc1ccc2c(Cl)cc(Cl)c(O)c2n1 | inactive
CCCCOC(=O)CC#N | 7.44 µM (active)
CCOCCn1c(N2CCCN(C)CC2)nc2ccccc21 | inactive
C1=COCCC1 | inactive
CCCCCCCCS | inactive
O=S(=O)(O)c1cc(Cl)c(Cl)cc1Cl | inactive
CC/C=C\CCO | inactive
O=C(O)c1cc(C(=O)O)cc([N+](=O)[O-])c1 | inactive
Clc1nc2ccccc2nc1Cl | inactive
Nc1nc(Cl)nc2c1ncn2[C@H]1C[C@H](O)[C@@H](CO)O1 | inactive
Nc1cccc2c(=O)[nH][nH]c(=O)c12 | inactive
CCCCCCCCCC(C)C=O (stereo not given) | inactive
CC(C)(Cc1c[nH]c2ccccc12)NCC(O)COc1ccccc1C#N (stereo not given) | inactive
O=C(O)c1ccccc1-n1cc(C(=O)O)c(=O)c2cc(Nc3c(F)cc(F)cc3Cl)c(Cl)cc21 | inactive
NC(=O)c1cc[n+](CC2=C(C(=O)[O-])N3C(=O)[C@@H](NC(=O)Cc4cccs4)[C@H]3SC2)cc1 | inactive
O=c1c2ccccc2oc2ccccc12 | 28.3 µM (active)
O=C(O)c1cccnc1Nc1cccc(C(F)(F)F)c1 | inactive
C=CC(O)CCCCC (stereo not given) | inactive
COc1ccc(C(=O)c2ccc(C)cc2)c(O)c1 | 5.08 µM (active)

— PubChem BioAssay (Tox21)
